What all share (test): DAPPL (digital affinity profiling via proximity ligation, sequencing); 10 mM Tris-HCl pH 7.5, 50 mM NaCl, 1 mM DTT, 4% glycerol, room temperature, 30 min; GST-TFs on glutathione beads, 16-mer random dsDNA library, 0.1% formaldehyde crosslink after washing; high values mean tight binding
The target in test [1] is T1, FLI1 (Homo sapiens, UniProt Q01543 1-452).
T1 sequence: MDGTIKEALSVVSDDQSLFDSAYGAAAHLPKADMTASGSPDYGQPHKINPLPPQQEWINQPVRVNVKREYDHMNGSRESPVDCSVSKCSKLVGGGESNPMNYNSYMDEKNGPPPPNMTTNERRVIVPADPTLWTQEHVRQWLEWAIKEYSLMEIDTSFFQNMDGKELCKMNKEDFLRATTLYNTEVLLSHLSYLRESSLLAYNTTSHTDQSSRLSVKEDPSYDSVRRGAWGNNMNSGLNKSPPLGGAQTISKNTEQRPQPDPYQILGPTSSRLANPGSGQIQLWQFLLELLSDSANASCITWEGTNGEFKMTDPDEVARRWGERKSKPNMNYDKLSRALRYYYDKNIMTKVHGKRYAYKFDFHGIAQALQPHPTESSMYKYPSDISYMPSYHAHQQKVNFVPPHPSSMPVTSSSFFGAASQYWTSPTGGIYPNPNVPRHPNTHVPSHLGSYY
The settings on record: protein: recombinant; tags: N-terminal GST; dsDNA, one strand shown. A digest of the protocol: (§1)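 Yeast served to express human transcription factors as GST fusions, which were then captured on glutathione beads and labelled with DNA barcodes. Pooled with a tag-only sample, they were incubated with 200 nmole of a 16-mer random double-stranded DNA library for 30 min at room temperature in Tris/NaCl/DTT/glycerol buffer, washed, crosslinked with 0.1% formaldehyde, ligated by proximity, amplified by PCR and sequenced. Dividing each hexamer's read frequency for a factor by its frequency for the tag-only sample gives the binding signal.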

The target in test [2] is T2, ELK1 (Homo sapiens, UniProt P19419 1-428).
T2 sequence: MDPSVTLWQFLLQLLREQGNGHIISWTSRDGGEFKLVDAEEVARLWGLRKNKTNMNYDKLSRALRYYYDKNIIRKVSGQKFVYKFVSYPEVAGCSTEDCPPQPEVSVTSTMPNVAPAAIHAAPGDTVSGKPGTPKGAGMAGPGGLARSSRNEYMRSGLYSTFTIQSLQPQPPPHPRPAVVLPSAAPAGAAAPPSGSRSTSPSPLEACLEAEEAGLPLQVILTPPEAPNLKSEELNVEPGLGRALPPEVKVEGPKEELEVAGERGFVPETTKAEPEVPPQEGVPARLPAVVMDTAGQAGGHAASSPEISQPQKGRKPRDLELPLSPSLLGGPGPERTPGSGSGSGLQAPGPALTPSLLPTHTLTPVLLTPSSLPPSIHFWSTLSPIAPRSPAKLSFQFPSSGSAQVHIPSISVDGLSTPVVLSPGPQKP
The settings on record: protein: recombinant; tags: N-terminal GST; dsDNA, one strand shown. The method in brief: as §1

Test [3] deals with T3, GABPA (Homo sapiens, UniProt Q06546 1-454).
T3 sequence: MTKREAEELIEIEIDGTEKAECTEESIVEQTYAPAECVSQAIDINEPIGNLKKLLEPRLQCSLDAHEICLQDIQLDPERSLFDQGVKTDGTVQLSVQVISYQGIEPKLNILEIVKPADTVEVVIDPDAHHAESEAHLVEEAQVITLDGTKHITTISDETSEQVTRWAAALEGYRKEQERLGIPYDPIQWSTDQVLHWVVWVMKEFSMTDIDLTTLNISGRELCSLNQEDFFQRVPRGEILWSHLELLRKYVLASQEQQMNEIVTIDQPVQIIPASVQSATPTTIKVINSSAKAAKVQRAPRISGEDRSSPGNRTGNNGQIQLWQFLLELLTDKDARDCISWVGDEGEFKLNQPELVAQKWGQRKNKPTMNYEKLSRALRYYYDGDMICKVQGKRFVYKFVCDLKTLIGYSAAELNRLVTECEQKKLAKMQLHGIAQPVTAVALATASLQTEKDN
The following applies: protein: recombinant; tags: N-terminal GST; dsDNA, one strand shown. The method in brief: as §1

For test [4], the target named is T4, ERG (Homo sapiens, UniProt P11308 1-479).
T4 sequence: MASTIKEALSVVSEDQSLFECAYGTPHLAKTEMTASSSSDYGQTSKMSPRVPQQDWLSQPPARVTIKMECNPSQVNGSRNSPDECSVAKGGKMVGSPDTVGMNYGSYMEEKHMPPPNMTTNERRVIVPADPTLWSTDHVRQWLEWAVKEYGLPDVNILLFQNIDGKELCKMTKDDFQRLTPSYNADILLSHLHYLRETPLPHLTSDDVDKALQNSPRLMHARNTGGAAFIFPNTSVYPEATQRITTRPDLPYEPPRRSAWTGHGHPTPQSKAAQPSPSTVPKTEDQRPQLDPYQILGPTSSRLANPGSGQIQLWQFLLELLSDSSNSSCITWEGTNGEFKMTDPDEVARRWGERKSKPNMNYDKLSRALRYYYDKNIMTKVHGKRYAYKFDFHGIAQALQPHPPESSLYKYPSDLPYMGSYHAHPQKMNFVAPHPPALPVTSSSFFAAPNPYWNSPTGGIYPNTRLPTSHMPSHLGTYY
The following applies: protein: recombinant; tags: N-terminal GST; dsDNA, one strand shown. A digest of the protocol: as §1

Test [5] concerns the target ELF1 (Homo sapiens, UniProt P32519 1-619). The following applies: protein: recombinant; tags: N-terminal GST; dsDNA, one strand shown. The method in brief:
as §1

In test [6] the target is T5, EHF (Homo sapiens, UniProt Q9NZC4 1-300).
T5 sequence: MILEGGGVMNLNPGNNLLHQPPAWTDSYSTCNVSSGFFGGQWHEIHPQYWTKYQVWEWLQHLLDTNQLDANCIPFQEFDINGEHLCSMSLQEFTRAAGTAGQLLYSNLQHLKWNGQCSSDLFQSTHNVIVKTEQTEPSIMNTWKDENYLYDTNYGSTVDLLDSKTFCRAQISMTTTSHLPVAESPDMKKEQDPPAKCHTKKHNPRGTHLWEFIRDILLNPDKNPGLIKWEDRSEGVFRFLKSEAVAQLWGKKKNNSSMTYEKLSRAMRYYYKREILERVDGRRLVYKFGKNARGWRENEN
The settings on record: protein: recombinant; tags: N-terminal GST; dsDNA, one strand shown. The method in brief: as §1

The target of test [7] is SPI1 (Homo sapiens, UniProt P17947 1-270). The settings on record: protein: recombinant; tags: N-terminal GST; dsDNA, one strand shown. The method in brief: as §1
The target in test [8] is SPIB (Homo sapiens, UniProt Q01892 1-262). The following applies: protein: recombinant; tags: N-terminal GST; dsDNA, one strand shown. The method in brief:
as §1

Test [9] concerns the target T6, ELK3 (Homo sapiens, UniProt P41970 1-407).
T6 sequence: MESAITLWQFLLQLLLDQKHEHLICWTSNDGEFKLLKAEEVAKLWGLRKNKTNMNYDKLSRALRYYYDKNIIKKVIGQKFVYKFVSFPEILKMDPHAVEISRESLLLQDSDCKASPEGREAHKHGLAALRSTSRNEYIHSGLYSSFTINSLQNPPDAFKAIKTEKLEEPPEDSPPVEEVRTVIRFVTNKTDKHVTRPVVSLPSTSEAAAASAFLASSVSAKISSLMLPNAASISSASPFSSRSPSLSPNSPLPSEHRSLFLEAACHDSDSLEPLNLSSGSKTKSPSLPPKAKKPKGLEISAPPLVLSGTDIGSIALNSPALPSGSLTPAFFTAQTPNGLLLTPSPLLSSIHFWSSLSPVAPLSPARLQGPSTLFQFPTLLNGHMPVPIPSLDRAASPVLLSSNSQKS
The following applies: protein: recombinant; tags: N-terminal GST; dsDNA, one strand shown. A digest of the protocol: as §1

Test [10] addresses T7, FEV (Homo sapiens, UniProt Q99581 1-238).
T7 sequence: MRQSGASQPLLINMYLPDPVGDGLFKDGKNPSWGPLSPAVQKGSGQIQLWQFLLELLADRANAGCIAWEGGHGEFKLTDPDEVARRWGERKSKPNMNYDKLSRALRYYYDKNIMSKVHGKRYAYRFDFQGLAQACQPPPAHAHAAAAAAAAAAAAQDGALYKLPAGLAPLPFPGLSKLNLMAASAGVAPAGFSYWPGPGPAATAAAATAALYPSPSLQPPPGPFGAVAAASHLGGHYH
The settings on record: protein: recombinant; tags: N-terminal GST; dsDNA, one strand shown. The method in brief:
as §1

In test [11] the target is ETV5 (Homo sapiens, UniProt P41161 1-510). The following applies: protein: recombinant; tags: N-terminal GST; dsDNA, one strand shown. A digest of the protocol:
as §1

Test [12] concerns the target HSF1 (Homo sapiens, UniProt Q00613 1-529). The following applies: protein: recombinant; tags: N-terminal GST; chain copies: 3; dsDNA, one strand shown. A digest of the protocol: as §1
For test [13], the target named is T8, SPIC (Homo sapiens, UniProt Q8N5J4 1-248).
T8 sequence: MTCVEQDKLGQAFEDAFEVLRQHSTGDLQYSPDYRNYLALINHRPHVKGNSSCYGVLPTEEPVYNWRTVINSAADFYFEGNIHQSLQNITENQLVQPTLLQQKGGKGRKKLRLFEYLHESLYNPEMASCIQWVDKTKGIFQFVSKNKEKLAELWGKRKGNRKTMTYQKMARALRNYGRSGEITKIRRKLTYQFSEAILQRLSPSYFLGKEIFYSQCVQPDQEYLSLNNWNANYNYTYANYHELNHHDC
The settings on record: protein: recombinant; tags: N-terminal GST; dsDNA, one strand shown. The method in brief: as §1

The target in test [14] is ELF4 (Homo sapiens, UniProt Q99607 1-663). The following applies: protein: recombinant; tags: N-terminal GST; dsDNA, one strand shown. A digest of the protocol:
as §1

The target in test [15] is T9, ELK4 (Homo sapiens, UniProt P28324-2 1-405).
T9 sequence: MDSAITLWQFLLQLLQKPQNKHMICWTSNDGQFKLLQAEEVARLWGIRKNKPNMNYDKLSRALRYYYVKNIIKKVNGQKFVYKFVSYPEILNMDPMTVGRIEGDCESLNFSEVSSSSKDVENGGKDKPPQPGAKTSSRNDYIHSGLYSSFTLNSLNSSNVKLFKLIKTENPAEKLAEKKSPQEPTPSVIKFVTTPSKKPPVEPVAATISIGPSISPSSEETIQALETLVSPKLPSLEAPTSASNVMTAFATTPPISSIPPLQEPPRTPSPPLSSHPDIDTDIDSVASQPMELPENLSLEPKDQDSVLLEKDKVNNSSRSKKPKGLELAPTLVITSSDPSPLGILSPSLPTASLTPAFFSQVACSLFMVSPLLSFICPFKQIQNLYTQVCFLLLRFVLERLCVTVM
The settings on record: protein: recombinant; tags: N-terminal GST; dsDNA, one strand shown. The method in brief: as §1

Test [16] has as its target T10, ETV2 (Homo sapiens, UniProt O00321 1-342).
T10 sequence: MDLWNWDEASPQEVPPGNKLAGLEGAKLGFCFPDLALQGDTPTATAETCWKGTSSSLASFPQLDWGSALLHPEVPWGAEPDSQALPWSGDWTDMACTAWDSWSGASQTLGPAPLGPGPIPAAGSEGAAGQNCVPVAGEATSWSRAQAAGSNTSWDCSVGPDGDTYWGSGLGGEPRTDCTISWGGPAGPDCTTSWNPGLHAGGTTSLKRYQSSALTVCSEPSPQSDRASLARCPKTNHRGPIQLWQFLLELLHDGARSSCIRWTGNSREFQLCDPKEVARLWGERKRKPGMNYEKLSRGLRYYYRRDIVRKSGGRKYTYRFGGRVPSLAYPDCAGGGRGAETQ
The following applies: protein: recombinant; tags: N-terminal GST; dsDNA, one strand shown. A digest of the protocol: as §1

Test [17] has as its target T11, ELF3 (Homo sapiens, UniProt P78545 1-371).
T11 sequence: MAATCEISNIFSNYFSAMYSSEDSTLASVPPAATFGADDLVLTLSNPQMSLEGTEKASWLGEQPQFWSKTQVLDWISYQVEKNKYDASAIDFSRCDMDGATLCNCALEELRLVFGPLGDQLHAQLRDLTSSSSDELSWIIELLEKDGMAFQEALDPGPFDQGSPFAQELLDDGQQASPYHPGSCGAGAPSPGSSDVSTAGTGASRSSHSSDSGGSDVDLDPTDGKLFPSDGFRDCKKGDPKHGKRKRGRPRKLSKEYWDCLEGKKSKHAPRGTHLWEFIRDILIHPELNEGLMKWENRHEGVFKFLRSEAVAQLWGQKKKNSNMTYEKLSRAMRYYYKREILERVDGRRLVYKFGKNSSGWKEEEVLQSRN
The settings on record: protein: recombinant; tags: N-terminal GST; dsDNA, one strand shown. A digest of the protocol: as §1

The target in test [18] is CRX (Homo sapiens, UniProt O43186 1-299). The following applies: protein: recombinant; tags: N-terminal GST; dsDNA, one strand shown. A digest of the protocol:
as §1

The target in test [19] is ETV1 (Homo sapiens, UniProt P50549 1-477). The settings on record: protein: recombinant; tags: N-terminal GST; dsDNA, one strand shown. A digest of the protocol: as §1
Sequence of ETV1 (P50549 whole entry): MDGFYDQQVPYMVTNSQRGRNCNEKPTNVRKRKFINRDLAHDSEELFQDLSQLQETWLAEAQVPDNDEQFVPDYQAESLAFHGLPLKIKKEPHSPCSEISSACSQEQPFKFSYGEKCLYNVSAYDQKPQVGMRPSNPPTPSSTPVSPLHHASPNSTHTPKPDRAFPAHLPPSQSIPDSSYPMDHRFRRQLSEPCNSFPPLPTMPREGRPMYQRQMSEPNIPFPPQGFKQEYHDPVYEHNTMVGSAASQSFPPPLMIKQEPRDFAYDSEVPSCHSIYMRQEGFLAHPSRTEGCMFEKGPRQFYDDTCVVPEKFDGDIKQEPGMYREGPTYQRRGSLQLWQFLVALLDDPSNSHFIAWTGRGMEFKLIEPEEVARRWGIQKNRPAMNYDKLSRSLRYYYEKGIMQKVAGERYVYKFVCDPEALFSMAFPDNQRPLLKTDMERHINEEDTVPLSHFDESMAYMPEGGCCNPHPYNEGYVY

Sequence of CRX (O43186 whole entry): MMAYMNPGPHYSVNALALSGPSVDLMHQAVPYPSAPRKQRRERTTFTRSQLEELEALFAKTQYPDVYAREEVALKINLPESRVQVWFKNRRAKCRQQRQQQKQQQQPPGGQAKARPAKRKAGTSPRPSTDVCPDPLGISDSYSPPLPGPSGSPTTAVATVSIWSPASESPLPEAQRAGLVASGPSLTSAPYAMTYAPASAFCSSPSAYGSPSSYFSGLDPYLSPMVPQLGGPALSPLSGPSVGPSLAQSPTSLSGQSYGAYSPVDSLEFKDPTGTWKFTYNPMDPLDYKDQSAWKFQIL
Sequence of ELF1 (P32519 whole entry): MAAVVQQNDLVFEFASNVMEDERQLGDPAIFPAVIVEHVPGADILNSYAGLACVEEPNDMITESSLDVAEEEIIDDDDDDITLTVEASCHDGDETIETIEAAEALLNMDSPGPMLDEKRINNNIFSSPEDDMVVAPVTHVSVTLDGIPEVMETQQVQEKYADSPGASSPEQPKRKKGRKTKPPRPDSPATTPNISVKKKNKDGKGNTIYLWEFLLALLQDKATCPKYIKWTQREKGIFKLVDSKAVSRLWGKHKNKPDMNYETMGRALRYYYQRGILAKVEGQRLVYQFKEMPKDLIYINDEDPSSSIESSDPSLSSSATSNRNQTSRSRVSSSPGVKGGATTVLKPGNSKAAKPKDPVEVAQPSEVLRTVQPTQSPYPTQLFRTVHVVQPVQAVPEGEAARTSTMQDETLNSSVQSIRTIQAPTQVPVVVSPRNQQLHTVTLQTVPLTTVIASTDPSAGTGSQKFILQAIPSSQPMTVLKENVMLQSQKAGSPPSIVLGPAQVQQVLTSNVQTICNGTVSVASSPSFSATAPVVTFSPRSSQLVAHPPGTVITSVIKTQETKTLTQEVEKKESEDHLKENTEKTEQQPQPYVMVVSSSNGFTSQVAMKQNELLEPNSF
Sequence of ELF4 (Q99607 whole entry): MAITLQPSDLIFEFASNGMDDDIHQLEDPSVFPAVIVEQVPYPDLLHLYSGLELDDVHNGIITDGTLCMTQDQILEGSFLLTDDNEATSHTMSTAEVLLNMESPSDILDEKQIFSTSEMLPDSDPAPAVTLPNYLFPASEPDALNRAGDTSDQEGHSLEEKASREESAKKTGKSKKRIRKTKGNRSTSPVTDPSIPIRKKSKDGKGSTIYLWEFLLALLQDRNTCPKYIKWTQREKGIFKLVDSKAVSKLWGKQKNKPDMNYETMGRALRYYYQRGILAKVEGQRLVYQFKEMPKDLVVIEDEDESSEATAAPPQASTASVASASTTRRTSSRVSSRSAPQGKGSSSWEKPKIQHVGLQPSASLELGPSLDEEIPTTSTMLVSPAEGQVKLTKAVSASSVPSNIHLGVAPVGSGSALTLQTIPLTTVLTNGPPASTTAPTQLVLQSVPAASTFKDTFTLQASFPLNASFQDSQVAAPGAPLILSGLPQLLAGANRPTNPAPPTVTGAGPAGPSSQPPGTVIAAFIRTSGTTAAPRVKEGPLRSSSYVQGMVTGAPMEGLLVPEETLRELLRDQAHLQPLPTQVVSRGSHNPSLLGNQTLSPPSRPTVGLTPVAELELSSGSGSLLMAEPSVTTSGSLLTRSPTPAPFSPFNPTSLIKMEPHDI
Sequence of SPIB (Q01892 whole entry): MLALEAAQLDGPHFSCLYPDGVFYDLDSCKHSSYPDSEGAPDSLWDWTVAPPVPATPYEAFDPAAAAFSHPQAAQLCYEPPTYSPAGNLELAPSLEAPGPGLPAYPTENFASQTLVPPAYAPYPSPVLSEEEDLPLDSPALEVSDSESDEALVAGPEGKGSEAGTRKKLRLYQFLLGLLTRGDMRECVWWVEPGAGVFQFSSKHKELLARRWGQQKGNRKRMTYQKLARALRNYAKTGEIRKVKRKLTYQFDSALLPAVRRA
Sequence of ETV5 (P41161 whole entry): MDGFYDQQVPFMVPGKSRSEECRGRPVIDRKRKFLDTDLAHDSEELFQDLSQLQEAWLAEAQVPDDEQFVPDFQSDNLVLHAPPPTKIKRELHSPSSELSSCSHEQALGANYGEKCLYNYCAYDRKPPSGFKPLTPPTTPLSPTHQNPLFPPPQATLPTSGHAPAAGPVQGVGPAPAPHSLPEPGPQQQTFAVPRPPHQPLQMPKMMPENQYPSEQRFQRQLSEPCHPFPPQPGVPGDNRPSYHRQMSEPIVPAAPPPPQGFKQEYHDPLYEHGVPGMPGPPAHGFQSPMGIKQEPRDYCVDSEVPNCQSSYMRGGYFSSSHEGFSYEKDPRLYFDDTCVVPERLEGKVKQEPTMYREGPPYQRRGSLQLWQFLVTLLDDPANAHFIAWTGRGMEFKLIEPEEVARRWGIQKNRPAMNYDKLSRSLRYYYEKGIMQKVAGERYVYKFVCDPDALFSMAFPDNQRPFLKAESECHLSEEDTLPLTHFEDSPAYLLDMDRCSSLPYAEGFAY
Sequence of HSF1 (Q00613 whole entry): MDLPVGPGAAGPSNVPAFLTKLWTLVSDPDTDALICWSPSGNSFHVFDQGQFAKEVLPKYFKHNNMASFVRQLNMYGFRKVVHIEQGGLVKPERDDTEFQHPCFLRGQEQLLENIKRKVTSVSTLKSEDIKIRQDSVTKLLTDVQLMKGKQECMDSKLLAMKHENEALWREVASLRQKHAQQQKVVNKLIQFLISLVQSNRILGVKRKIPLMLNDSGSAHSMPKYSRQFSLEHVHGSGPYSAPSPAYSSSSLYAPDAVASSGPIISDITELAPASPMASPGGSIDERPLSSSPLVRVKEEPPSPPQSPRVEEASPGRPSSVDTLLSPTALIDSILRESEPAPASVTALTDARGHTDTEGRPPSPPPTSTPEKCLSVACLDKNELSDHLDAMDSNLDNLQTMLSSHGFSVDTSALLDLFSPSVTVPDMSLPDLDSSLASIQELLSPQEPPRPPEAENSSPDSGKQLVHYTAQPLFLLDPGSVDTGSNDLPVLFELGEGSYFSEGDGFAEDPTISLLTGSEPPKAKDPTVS

As to CCCCTT, the binding signal is 1.48 fold enrichment (6-mer frequency, TF over GST control) in [1]; 1.55 fold enrichment (6-mer frequency, TF over GST control) in test [2]; 1.44 fold enrichment (6-mer frequency, TF over GST control) in [3]; 1.54 fold enrichment (6-mer frequency, TF over GST control) in test [4]; 1.53 fold enrichment (6-mer frequency, TF over GST control) in test [5]; 1.62 fold enrichment (6-mer frequency, TF over GST control) in [6]. For the same sequence, the binding signal in test [7] is 2.01 fold enrichment (6-mer frequency, TF over GST control); in [8], 1.53 fold enrichment (6-mer frequency, TF over GST control); in test [9], 1.51 fold enrichment (6-mer frequency, TF over GST control); in test [10], 1.57 fold enrichment (6-mer frequency, TF over GST control); in test [11] it was 1.62 fold enrichment (6-mer frequency, TF over GST control); in test [12], 1.37 fold enrichment (6-mer frequency, TF over GST control). The binding signal is 1.56 fold enrichment (6-mer frequency, TF over GST control) in test [13]; 1.63 fold enrichment (6-mer frequency, TF over GST control) in [14]; 1.53 fold enrichment (6-mer frequency, TF over GST control) in [15]; 1.35 fold enrichment (6-mer frequency, TF over GST control) in [16]; 1.6 fold enrichment (6-mer frequency, TF over GST control) in test [17]; 1.41 fold enrichment (6-mer frequency, TF over GST control) in [18]. The binding signal in test [19] was 1.63 fold enrichment (6-mer frequency, TF over GST control).

The values above are taken from article PMC7862700, “An all-to-all approach to the identification of sequence-specific readers for epigenetic DNA modifications on cytosine”.
